According to PubChem BioAssay AID743446 (Broad Institute, 2014):
Results with a measured potency or affinity are listed apart. Unmarked numbers belong to inactive results. How the calls were made is not given here.

test: viability loss in HEK293 cells – cell-based, plate reader, cherry-picked samples, cytotoxicity control, dose response (AID 743446); conditions: stronger effect = lower value; at 26 µM unless noted

Row | Structure (SMILES) | max activity
1 | Cc1ccc(-c2cc(C(=O)N3CCOCC3)no2)cc1 | -12% [at 6 µM]
2 | Cc1cc(Cl)ccc1OCCCC(=O)Nc1cc(S(=O)(=O)N2CCOCC2)ccc1N1CCOCC1 | -21.8% [at 0.1 µM]
3 | C=CCNc1nc(-c2cc3ccccc3o2)cs1 | -11.4% [at 0.8 µM]
4 | COc1ccc(C(=O)Nc2ccc3ccccc3c2)cc1 | 26.8% [at 0.8 µM]
5 | O=C(Nc1ccc(Cl)cc1)Nc1cccc(C(=O)O)c1 | -10.1%
6 | CCCOc1ccc(F)cc1-c1cc(C(=O)Nc2cc(OC)c(OC)c(OC)c2)[nH]n1 | 9.95% [at 3 µM]
7 | O=C(CN1C(=O)c2ccccc2S1(=O)=O)c1ccc2c(c1)OCCCO2 | -22% [at 0.8 µM]
8 | N#Cc1cccc(-c2ccc([C@@H]3[C@H](CO)N4CCCCN(C(=O)Nc5cccc(F)c5)C[C@@H]34)cc2)c1 | 4.74% [at 12 µM]
9 | N#C[C@@H]1[C@H](c2ccc(C#CC3CCCCC3)cc2)[C@@H](CO)N1S(=O)(=O)c1ccccc1 | 39.8% [at 12 µM]
10 | C[C@@H]1CN([C@@H](C)CO)C(=O)c2cccc(NC(=O)c3ccc(-c4nccs4)cc3)c2O[C@@H]1CN(C)C(=O)Nc1ccc(C(F)(F)F)cc1 | -9.8%
11 | Cc1ccc2nc(-c3ccccc3)nn2c1 | 68.6% [at 3 µM]
12 | COc1ccc2oc(-c3ccccc3)cc(=O)c2c1 | -14.7% [at 12 µM]
13 | CC(=O)N1CCCC(c2cc(C(=O)Nc3ccccc3)no2)C1 (stereo not drawn) | -27% [at 12 µM]
14 | CO[C@@H]1CN(C)C(=O)c2cc(NC(C)=O)ccc2OC[C@@H](C)N(Cc2ccc(F)cc2)C[C@@H]1C | 59.8% [at 0.05 µM]
15 | Cc1ccc(C(=O)n2nc(-n3cccc3)c3c(C)cc(C)nc32)cc1 | -22.4% [at 6 µM]
16 | CCCc1ccc(-c2ccc(F)c(N)c2)nc1 | -20.7% [at 12 µM]
17 | C=CCNC(=O)c1c(Cl)nc(C)c([N+](=O)[O-])c1C | 11.7% [at 0.1 µM]
18 | C[C@H](CO)N1C[C@H](C)[C@H](CN(C)C(=O)Nc2cccc3ccccc23)OCCCC[C@H](C)Oc2ccc(NC(=O)C3CCCCC3)cc2C1=O | 31.6% [at 12 µM]
19 | O=C(Nc1ccc(Cl)c(S(=O)(=O)N2CCOCC2)c1)c1ccc2c(c1)OCCO2 | -8.36% [at 3 µM]

Row | Structure (SMILES) | max activity
20 | C=CCN1CCN(C(=O)CCCc2ccccc2)CC1 | 69.3% [at 12 µM]
21 | COc1ccc(-c2cc3nc(CCl)[nH]c(=O)c3s2)cc1 | -60.9%
22 | C[C@H](CO)N1C[C@H](C)[C@H](CN(C)C(=O)Nc2ccc(F)cc2)OCCCC[C@H](C)Oc2ccc(NC(=O)NC3CCCCC3)cc2C1=O | 38.8% [at 12 µM]
23 | COc1ccc2c3c([nH]c2c1)[C@H](CO)N(C(C)=O)CC31CCN(C(=O)CN2CCOCC2)CC1 | 11.8% [at 0.38 µM]
24 | CCc1ccc2ncc(S(=O)(=O)c3ccc(C)c(C)c3)c(N3CCCC3)c2c1 | 19.3% [at 0.38 µM]
25 | C[C@H](CO)N1C[C@H](C)[C@@H](CN(C)C(=O)Nc2ccc3c(c2)OCO3)Oc2c(cccc2N(C)C)C1=O | -7.24% [at 0.8 µM]
26 | Cc1ccc2nc(-c3ccc(NC(=O)c4cccnc4)cc3)oc2c1 | -17.1% [at 0.1 µM]
27 | O=C(NCCc1ccc(Cl)cc1)c1ccc2c(c1)OCCO2 | 19.7% [at 0.8 µM]
28 | CCCCC(=O)N(C)c1c(C)nc2ccc(C(=O)N3CCCCC3)cn12 | -12.7% [at 12 µM]
29 | COc1ccc(C(=O)Nc2ccc3ncccc3c2)cc1 | -20.3%
30 | COc1ccc(-n2nnnc2-c2nc3ccccc3s2)cc1 | 34.3% [at 0.8 µM]
31 | O=C(CN1C(=O)c2ccccc2S1(=O)=O)c1ccc(F)c(F)c1 | 11.6%
32 | C=CCn1c(SCC(=O)Nc2ncc(Cc3ccc(C)c(Cl)c3)s2)nnc1-c1ccncc1 | -6.05% [at 3 µM]
33 | CCc1nnc(NC(=O)CSc2nnc3ncccn23)s1 | 33.7%
34 | COc1ccc(S(=O)(=O)N2CCCCN3[C@H](CO)[C@H](c4ccc(-c5cccnc5)cc4)[C@@H]3C2)cc1 | -10.9% [at 12 µM]
35 | Cn1cccc1C(=O)OCC(=O)Nc1ccc2c(c1)OCCO2 | -17.1%
36 | Cc1ccc(S(=O)(=O)N(C)C[C@H]2Oc3cc(Br)ccc3S(=O)(=O)N([C@H](C)CO)C[C@H]2C)cc1 | 10.1% [at 1.6 µM]
37 | O=C(Nc1nc2c(s1)CCCC2)C1COc2ccccc2O1 (stereo not drawn) | 55.6% [at 0.05 µM]
38 | C[C@@H]1CN([C@H](C)CO)C(=O)c2c(c3ccccc3n2C)-c2ccccc2CO[C@H]1CN(C)S(=O)(=O)c1cn(C)cn1 | 11.7% [at 12 µM]
